Wnt act: Wnt/beta-catenin pathway activators, primary screen, cell-based, plate reader, single point. Wnt/beta-catenin reporter cell assay, activator. activation, % at 9.35 µM. AID 743398, 2014. actives 1.2% (n = 300,000); in the data active = activation above about 30%, passing the limit was not always enough; inconclusive = no clear call, values can overlap the other calls;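 note: 0% = neutral control wells and 100% = positive control wells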
MITF act: activators of MITF-driven TRPM1 promoter reporter, primary screen, cell-based, SK-MEL-5, luciferase, single point; actives 0.75% (n = 300,000); activation, % at 12.5 µM; SK-MEL-5 TRPM1-promoter luciferase, 24 h; % of positive control, neutral wells = 0;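 active = mean activation of at least 80% with every replicate also reaching 80%; inconclusive = mean reaches 80% but some replicate falls short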;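 note: 0% = neutral control wells and 100% = parthenolide positive control wells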
AHR activator: AHR activators, primary screen, cell-based, luminescence, luciferase reporter, human. activation, % at 5 µM. Aryl hydrocarbon receptor (Homo sapiens), P35869. AHR-responsive luciferase reporter cells. AID 2796, 2010. actives 2.5% (n = 320,000); in the data active = activation above about 47%;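 note: 0% = vehicle wells and 100% = reference agonist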
Target sequence (P35869 whole entry, looked up): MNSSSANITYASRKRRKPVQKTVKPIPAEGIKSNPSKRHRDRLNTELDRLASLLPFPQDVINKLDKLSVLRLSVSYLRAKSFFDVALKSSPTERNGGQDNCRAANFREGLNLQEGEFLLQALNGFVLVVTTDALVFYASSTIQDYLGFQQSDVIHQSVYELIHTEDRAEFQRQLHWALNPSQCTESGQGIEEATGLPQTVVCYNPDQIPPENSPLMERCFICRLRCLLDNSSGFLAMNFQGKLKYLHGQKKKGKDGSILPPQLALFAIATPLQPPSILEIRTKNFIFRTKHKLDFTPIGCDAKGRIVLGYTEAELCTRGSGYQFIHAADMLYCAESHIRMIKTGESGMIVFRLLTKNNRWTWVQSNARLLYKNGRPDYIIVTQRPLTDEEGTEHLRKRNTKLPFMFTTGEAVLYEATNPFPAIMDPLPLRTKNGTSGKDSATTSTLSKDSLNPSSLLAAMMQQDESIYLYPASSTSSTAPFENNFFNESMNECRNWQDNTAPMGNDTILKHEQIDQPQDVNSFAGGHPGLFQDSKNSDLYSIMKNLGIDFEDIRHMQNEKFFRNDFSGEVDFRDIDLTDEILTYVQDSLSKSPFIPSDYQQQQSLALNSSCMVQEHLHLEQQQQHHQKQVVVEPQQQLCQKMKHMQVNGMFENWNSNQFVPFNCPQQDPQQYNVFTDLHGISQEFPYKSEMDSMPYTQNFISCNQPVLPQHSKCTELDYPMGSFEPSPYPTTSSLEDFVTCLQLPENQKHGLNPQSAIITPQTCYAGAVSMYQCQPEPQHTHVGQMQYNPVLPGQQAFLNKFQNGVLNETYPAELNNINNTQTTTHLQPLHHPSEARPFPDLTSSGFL
FXN GAA850 act: FXN promoter activators, primary screen, cell-based, luciferase luminescence, HEK293 lucGAA850. actives 0.56% (n = 360,000). activation, % at 6 µM. HEK293 lucGAA850 FXN promoter luciferase reporter, 24 h; percent of 10 µM SAHA response;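 active = activation above the average of all compounds screened plus 3 SD, cutoff fixed separately per campaign, cut at about 7.5% in these data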;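 note: 0% = DMSO wells and 100% = 10 µM SAHA wells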
esBAF inh: Bmi1 luciferase reporter increase in mESCs, primary screen, esBAF inhibitor project, mouse ES cells, Bmi1 luciferase knock-in, single point; 24 h; 100% = twice the neutral-well signal; reporter increase, % at 12.5 µM; actives 2% (n = 350,000); in the data active = activation above about 40%; inconclusive = no clear call, values can overlap the other calls;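 note: 0% = median of the plate's neutral control wells and 100% = double that signal; a rise in the Bmi1 reporter signal indicates esBAF inhibition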
GAA30 FXN cntr: GAA30 FXN promoter activators, confirmation, counter-screen for GAA850 frataxin promoter activator project, cell-based, luminescence, HEK293, lucGAA30, triplicate; shares compounds with FXN GAA850 act; HEK293 lucGAA30 FXN promoter luciferase, 24 h; DMSO = 0%, 5 µM ipriflavone = 100%; activation, % at 6 µM; actives 66% (n = 1,900);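 active = mean activation above the mean of solvent-only control wells plus 3 SD, cut at about 22% in these data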;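 note: counterscreen of GAA850 promoter hits where activity marks nonselective or luminescence artifacts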
FXN GAA850 conf: FXN GAA850 promoter activators in reporter cells, confirmation, cell-based, luminescence, HEK293 lucGAA850, triplicate | shares compounds with FXN GAA850 act | HEK293 lucGAA850 FXN promoter luciferase reporter, 24 h; 100% = activation by SAHA | activation, % at 6 µM | actives 86% (n = 1,900);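 active = mean activation above a set limit taken from the primary screen, cut at about 8% in these data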;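 note: 0% = DMSO wells and 100% = 10 µM SAHA wells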
Starred values were filed as active, the others as inactive. Only some compounds are listed: those with a hit (about 4.2% of all), similar ones and a draw of the others.

Screening CC[C@@]12C(=O)N(c3cccc(F)c3)C(=O)N1[C@H](c1ccc(Br)cc1)[C@@H]1C(=O)N(C(C)(C)C)C(=O)[C@@H]12 returned Wnt act -5, MITF act 8, AHR activator 2, FXN GAA850 act 15*, esBAF inh 4, GAA30 FXN cntr 26* and FXN GAA850 conf 13*.
`Cc1ccc2nc3ccc(N4CCN(C)CC4)nn3c(=O)c2c1` gave MITF act 33, AHR activator 15, FXN GAA850 act 8.2*, esBAF inh 49*, GAA30 FXN cntr 116* and FXN GAA850 conf 34*.
For CCn1cc(/C=N\NC(=O)c2c[nH]c3ccccc23)c(C)n1 the results were Wnt act 3, MITF act 31, AHR activator 20 and FXN GAA850 act 2.
For NC(=O)[C@@H]1CCCN1C(=O)c1ccc2oc(CCc3ccccc3)nc2c1 the results were Wnt act 15, MITF act 11, FXN GAA850 act 7.8*, esBAF inh 32, GAA30 FXN cntr 74* and FXN GAA850 conf 31*.
`COc1cccc2sc(N(C)c3ccccc3)nc12` gave Wnt act 65*, MITF act 57, AHR activator 5, FXN GAA850 act 7.7*, esBAF inh 14, GAA30 FXN cntr 107* and FXN GAA850 conf 31*.
c1ccn2c(SCc3ccc4c(c3)OCCO4)nnc2c1 was read as Wnt act 3, MITF act 66, AHR activator 1, FXN GAA850 act 3 and esBAF inh 30.
For COc1ccc(/C=N/n2c(-c3ccccc3)n[nH]c2=S)cc1 the results were Wnt act 0, AHR activator 5, FXN GAA850 act 1 and esBAF inh -4.
`O=C(NCCNCc1ccccc1)c1ccco1` gave Wnt act -3, MITF act -7, FXN GAA850 act 3 and esBAF inh 13.
Screening C[C@H](O)C#Cc1cnc2c(c1)C(=O)N([C@H](C)CO)C[C@@H](C)[C@H](CN(C)C(=O)Cc1ccccn1)O2 returned esBAF inh 1.
For COc1cccc(NC(=O)c2nc(S(C)(=O)=O)ncc2Cl)c1 the results were Wnt act -10, MITF act -54, AHR activator 6, FXN GAA850 act 50*, esBAF inh -10, GAA30 FXN cntr 69* and FXN GAA850 conf 27*.
`CC1=NN(C(N)=S)C(=O)C1N=Nc1ccccc1[N+](=O)[O-]` (stereo unspecified) gave Wnt act -2, FXN GAA850 act 0 and esBAF inh 0.
For CCCOc1ccc(-c2nc(OCC)c3ccccc3n2)cc1 the results were Wnt act 28, MITF act 52, AHR activator 13, FXN GAA850 act 1 and esBAF inh -15.
`O=C(NCCN1CCOCC1)c1cc2sccc2n1Cc1ccc(F)cc1` gave MITF act 0, AHR activator -1, FXN GAA850 act 8.8*, esBAF inh 2, GAA30 FXN cntr 10 and FXN GAA850 conf 8.3*.
`CC1(Cc2ccc(C(F)(F)F)nc2)C(=O)Nc2cc(-c3ccccc3Cl)ccc21` (stereo unspecified) gave Wnt act -6, FXN GAA850 act 14*, esBAF inh -5, GAA30 FXN cntr 12 and FXN GAA850 conf 14*.
`CNC[C@@H]1Oc2ccc(NC(=O)C3CC3)cc2C(=O)N([C@H](C)CO)C[C@H]1C` gave esBAF inh -2.
Screening S=C(Nc1ccc(Cl)cc1)c1nc2ccccc2[nH]1 returned MITF act 18, AHR activator 37, FXN GAA850 act 7.8*, GAA30 FXN cntr 113* and FXN GAA850 conf 33*.
COc1ccc(/C=C2\OC(=O)c3c(OC)cccc32)cc1OC was read as MITF act 125*, AHR activator -1, FXN GAA850 act 11*, esBAF inh 48*, GAA30 FXN cntr 111* and FXN GAA850 conf 45*.
COc1cc(C(=O)O/N=C2\C=CC(=O)C(C)=C2)cc(OC)c1OC was read as Wnt act 61*, AHR activator 6, FXN GAA850 act 9.2*, esBAF inh -7, GAA30 FXN cntr 35* and FXN GAA850 conf 19*.
For O=C(NCCN1CCOCC1)c1cc(-c2ccccc2)on1 the results were Wnt act 47*, MITF act 7, AHR activator 12, FXN GAA850 act 17*, esBAF inh 19, GAA30 FXN cntr 99* and FXN GAA850 conf 42*.
For COc1cc(CNc2nc(C)c([N+](=O)[O-])c(C)c2C#N)cc(OC)c1 the results were MITF act -9, AHR activator 8, FXN GAA850 act -1 and esBAF inh 3.
Screening CN1c2ccc(-c3ccc(F)cc3)cc2[C@H]2[C@H](CCN2C(=O)c2ccncc2)[C@@H]1CO returned esBAF inh -13.
`Clc1ccc2oc(-c3ccccc3)cc(=NCCCN3CCOCC3)c2c1` gave Wnt act 57*, MITF act 103*, FXN GAA850 act 9.4*, GAA30 FXN cntr 51* and FXN GAA850 conf 22*.
`C[C@@H]1CN([C@@H](C)CO)C(=O)CCCn2cc(nn2)CO[C@@H]1CN(C)C(=O)Nc1ccccc1F` gave esBAF inh -5.
`CCc1cc(-c2ccc3c(c2)COc2c4ccccc4nn2-3)on1` gave Wnt act 20, MITF act 73, AHR activator -7, FXN GAA850 act 1 and esBAF inh 3.
Screening O=C(NC12CC3CC(CC(C3)C1)C2)c1cc([N+](=O)[O-])ccc1N1CCOCC1 returned Wnt act 2, MITF act -1, AHR activator -3, FXN GAA850 act 10*, GAA30 FXN cntr 17 and FXN GAA850 conf 10*.
Screening CC(C)NC(=O)Nc1ccc2c(c1)CC(=O)N([C@@H](C)CO)C[C@@H](C)[C@H](CN(C)S(C)(=O)=O)O2 returned esBAF inh -8.
For NC(Cc1ccc(C(F)(F)F)cc1)c1csc(NC(=O)Nc2ccccc2Cc2ccccc2)n1 (stereo unspecified) the results were Wnt act -24, FXN GAA850 act 15*, esBAF inh 4, GAA30 FXN cntr 20 and FXN GAA850 conf 15*.
CCOC(=O)c1cnc(SCc2ccc(C)cc2)nc1N was read as MITF act 74, AHR activator -8, FXN GAA850 act 7.8*, esBAF inh 61*, GAA30 FXN cntr 86* and FXN GAA850 conf 27*.
COCC(=O)N(C)C[C@@H]1Oc2cc(C3=CCCCC3)ccc2S(=O)(=O)N([C@@H](C)CO)C[C@@H]1C was read as esBAF inh 5.

Screens from PubChem.
